Over roughly 140,000 sequences, “enrichment ratio after two sorts for PhoP signalling” has its median near 0; the highest 2% begin near 11. What follows is part of a selection rich in the highest values, with near analogues and random picks from the rest.
B1: PhoQ; a variant is named by its letters at X, in order, P23837 (parent)
chain: MKKLLRLFFPLSLRVRFLLATAAVVLVLSLAYGMVALIGYSVSFDKTTFRLLRGESNLFYTLAKWENNKLHVELPENIDKQSPTMTLIYDENGQLLWAQRDVPWLMKMIQPDWLKSNGFHEIEADVNDTSLLLSGDHSIQQQLQEVREDDDDAEMTHSVAVNVYPATSRMPKLTIVVVDTIPVELKSSYMVWSWFIYVLSANLLLVIPLLWVAAWWSLRPIEALAKEVRELEEHNRELLNPATTRELTSLVRNLNRLLKSERERYDKYRTTLTDLTHSLKTPLXXLQXXLRSLRSEKMSVSDAEPVMLEQISRISQQIGYYLHRASMRGGTLLSRELHPVAPLLDNLTSALNKVYQRKGVNISLDISPEISFVGEQNDFVEVMGNVLDNACKYCLEFVEISARQTDEHLYIVVEDDGPGIPLSKREVIFDRGQRVDTLRPGQGVGLAVAREITEQYEGKIVAGESMLGGARMEVIFGRQHSAPKDE

Variants of: B1
Experiment: enrichment ratio after two sorts for PhoP signalling (ratio (wild type AVST 3.29)); higher = more functional
Conditions: with PhoP (E. coli)

Variant | enrichment ratio
GAQK | ≤ 0.25
NGQA | ≤ 0.25
VMKG | ≤ 0.25
ILNQ | ≤ 0.25
DMSW | ≤ 0.25
TCQW | ≤ 0.25
LQMI | ≤ 0.25
MMFL | ≤ 0.25
HDFE | ≤ 0.25
WLYA | ≤ 0.25
MQLG | 22
SFLG | 10.9
MQLA | ≤ 0.25
SELG | 25.3
KYLG | ≤ 0.25
MQWG | 4.64
LEAH | 0.895
TEQC | 9.21
FELK | ≤ 0.25
FTPI | ≤ 0.25
MFEY | ≤ 0.25

Variant | enrichment ratio
WMWW | ≤ 0.25
HFSG | ≤ 0.25
TTSG | 19.5
GGSG | ≤ 0.25
TSSG | 14.4
PGSG | ≤ 0.25
TFSG | 13.9
PFSG | ≤ 0.25
NSSG | ≤ 0.25
YTSG | ≤ 0.25
KSSG | ≤ 0.25
TGSG | 16.4
KQSG | ≤ 0.25
MWFY | ≤ 0.25
SQPK | ≤ 0.25
VRWV | ≤ 0.25
SYQC | ≤ 0.25
RTQR | ≤ 0.25
TVSG | 20.3
GNSG | 13.2
SPSG | ≤ 0.25

Variant | enrichment ratio
GVSG | 7.26
GISG | 8.5
HCSG | ≤ 0.25
WDLS | ≤ 0.25
DAKY | ≤ 0.25
NIQR | ≤ 0.25
SHLG | 10.8
AHLG | 6.95
APLG | ≤ 0.25
KKLG | ≤ 0.25
THLG | 14.4
NHLG | ≤ 0.25
AQLG | 18.8
ADLG | 3.46
AFTG | 5.35
AFFG | ≤ 0.25
AFLG | 15.7
AILG | 15.7
MEPF | ≤ 0.25
WCFV | ≤ 0.25
GSFI | ≤ 0.25

Variant | enrichment ratio
RMTQ | ≤ 0.25
YEWD | ≤ 0.25
LWMC | ≤ 0.25
QNWS | 8.87
PPKF | ≤ 0.25
WPCT | ≤ 0.25
SLTH | 5.18
NKDQ | ≤ 0.25
FHGD | ≤ 0.25
NMLG | ≤ 0.25
TMLG | 11.6
VRLG | ≤ 0.25
DMLG | ≤ 0.25
TTLG | 10.6
YTLG | 6.93
ATLG | 12.3
FSLG | 8.53
ASLG | 18.2
RQGG | ≤ 0.25
RQFP | ≤ 0.25
PNPW | ≤ 0.25
